These results are taken from PubChem BioAssay.

Test [1] in a line: reducers of endogenous Her2 protein level, primary screen, SKBR3 breast tumor cells, AlphaScreen, ATP viability (AID 461;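 active means Her2 level under about 52% in both replicate screens, with viability over 70% of control, limit read from the data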;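 on Her2 level: lower value means less Her2 protein in the cells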;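 on viability: percent of carrier control wells set as 100% viability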). The settings on record: 18-24 h, measured here: SKBR3 viability, ATP luminescence, at 10 µM. A general note: Alpha assays give light when donor and acceptor beads are brought close together.
The target in test [2] is Receptor tyrosine-protein kinase erbB-2 (Homo sapiens) (UniProt P04626). Described as above. The settings on record: 18-24 h, at 10 µM, stronger effect = lower value.
Test [3] is described as follows: SK-BR-3 cell growth inhibitors, pilot screen, 24 h, human (AID 572;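 active means viability at or below 10% of carrier control in both of two separate runs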;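 further: compound exposure lasted between 18 and 24 h rather than exactly 24 h; 100% = carrier-treated control wells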). The settings on record: SK-BR-3 viability, CellTiter-Glo luminescence, at 10 µM, stronger effect = lower value.
The nature of test [4]: HUVEC growth inhibition – cell-based, human, primary screen (AID 575;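 active means viability at or below 30% in both replicate assays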;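 further: 100% = median of untreated cell wells with 0.1% DMSO on each plate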). The settings on record: HUVEC proliferation, CellTiter-Glo luminescence, 72 h; at 10 µM; stronger effect = lower value. A general note: In ATP-based viability assays light output follows the ATP content of the culture.
Test [5] is described as follows: growth inhibitors of H69AR lung tumor, primary screen, human, duplicate replicates (AID 580).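 Further: 100% = mean luminescence of untreated wells and 0% = no signal.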 The conditions noted are these: H69AR lung tumor cells viability, ATP luminescence, 72 h; at 10 µM; stronger effect = lower value.
Test [6] is described as follows: reversal of MRP1-mediated doxorubicin resistance, pilot screen, H69AR cells, doxorubicin co-treatment (AID 601;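 active means viability loss from added drug above about 55%, and viability with drug at most 40%, in both replicates, limit read from the data, passing the limit was not always enough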). The conditions noted are these: CellTiter-Glo, 72 h, at 10 µM; for differential viability (reversal): stronger effect = higher value.
A short description of test [7]: 384-well plate pilot, post-Golgi transport modulator project, inhibition of yeast transport mutant growth (AID 636; in the data active means inhibition above about 31%). The conditions noted are these: absorbance 615 nm, about 18 h, stronger effect = higher value.
The nature of test [8]: growth suppression of yeast trafficking mutant, preliminary HTS, modulators of trafficking downstream of Golgi apparatus project, 1536-format plate, OD 615 nm (AID 637; in the data active means inhibition above about 30%). The settings on record: yeast transport mutant growth, absorbance 615 nm, 18 h; stronger effect = higher value.
Test [9] can be described thus: OD615 S. cerevisiae growth inhibition, permissive medium, pilot counter-assay, permissive growth control for S. cerevisiae lifespan shortening project (AID 705;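 active means growth inhibition above 25% in both replicates, a cutoff set 3 SD above the mean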). The conditions noted are these: OD615, 24 h, at 10 µM, stronger effect = higher value.
Test [10] is described as follows: Restrictive medium S. cerevisiae growth inhibition, OD615, pilot screen of yeast lifespan reduction project, restrictive growth control (AID 706;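 active means growth inhibition above a set limit, 3 SD over mean compound inhibition, in both replicates, cut at about 43% in these data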;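 further: modified DeaD lifespan yeast strain shifted to restrictive glucose medium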). The conditions noted are these: OD615, 48 h, at 10 µM, stronger effect = higher value.
A short description of test [11]: viability gain of MRP-1-high H69AR cells under doxorubicin, pilot screen, MRP-1 activator project, CellTiter-Glo, duplicate (AID 807;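 active means viability increase at or above a cutoff of the median across tested compounds plus 3 SD, cut at about 8.5% in these data, passing the limit was not always enough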;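 further: compound pretreatment 18-22 h then 72 h combined with doxorubicin; 0% = doxorubicin alone and 100% = vehicle without doxorubicin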). The settings on record: H69AR viability with doxorubicin, CellTiter-Glo luminescence; at 10 µM; stronger effect = higher value.
The nature of test [12]: growth suppression of beta-catenin knockout HCT116, pilot screen, human colon tumor cells (AID 823;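 active means cell viability at or below a set limit in both duplicate runs, the limit being the all-compound median minus 4 SD, cut at about 23% in these data, passing the limit was not always enough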;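 further: 0% = wells killed by 20 µM Hyamine and 100% = untreated DMSO cell wells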). The conditions noted are these: CellTiter-Glo, 60 h, at 10 µM, stronger effect = lower value.
The nature of test [13]: growth suppression of PTEN-deleted HCT116, pilot screen, cell-based, HCT116 clonal line, CellTiter-Glo (AID 824;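 active means viability at or below 27.92% in each of two runs, the all-compound median minus 4 SD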;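 further: 0% = 20 µM Hyamine control and 100% = vehicle cell control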). The conditions noted are these: 60 h, at 10 µM, stronger effect = lower value.
Test [14] in a line: inhibitors of the yeast RAM network, pilot screen, dse1pr::URA3 reporter, 5-FOA selection (AID 869;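 active means inhibition over a set limit, the all-compound mean plus 3 SD, in both replicate runs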;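 further: 0% = DMSO wells with no growth and 100% = 10 µM 1-NA-PP1 with full growth; RAM network block rescues cells from 5-FOA so hits raise OD615 growth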). The settings on record: S. cerevisiae dse1pr::URA3 5-FOA growth, OD615, 2 d; at 10 µM; stronger effect = higher value; strain carries analog-sensitive mutant Cbk1 kinase.
The nature of test [15]: RAM signaling pathway blockade in yeast – S. cerevisiae, Pdr1DBD-CYC8 efflux-inhibited sensitized strain, primary screen (AID 1298;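 active means RAM network inhibition above 8.4% in each of two replicates, 3 SD over the compound average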;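 further: 0% = DMSO untreated cells without growth and 100% = 10 µM 1-NA-PP1 full growth; higher means more yeast growth rescued from 5-FOA killing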). The conditions noted are these: S. cerevisiae cbk1-as DSE1-URA3 strain, 5-FOA growth OD615, 2 d; at 50 µM; stronger effect = higher value.
The mark [16] stands for this setting: H69AR cells + 2 uM doxorubicin, measured here: viability with 2 uM doxorubicin, stronger effect = lower value.
[17] abbreviates: H69AR cells, compound alone cytotoxicity.

Inconclusive results are not listed. Activity calls are given as the source filed them.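 How the source made its calls, unless noted: active means viability at or under a set limit in both replicates, limit being median viability minus 3 SD (cut at about 48% in these data, passing the limit was not always enough); inconclusive means at or under the limit in just one replicate; inactive means at or above the limit in both replicates.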

Chain of Receptor tyrosine-protein kinase erbB-2 (Homo sapiens) (P04626 whole entry, looked up): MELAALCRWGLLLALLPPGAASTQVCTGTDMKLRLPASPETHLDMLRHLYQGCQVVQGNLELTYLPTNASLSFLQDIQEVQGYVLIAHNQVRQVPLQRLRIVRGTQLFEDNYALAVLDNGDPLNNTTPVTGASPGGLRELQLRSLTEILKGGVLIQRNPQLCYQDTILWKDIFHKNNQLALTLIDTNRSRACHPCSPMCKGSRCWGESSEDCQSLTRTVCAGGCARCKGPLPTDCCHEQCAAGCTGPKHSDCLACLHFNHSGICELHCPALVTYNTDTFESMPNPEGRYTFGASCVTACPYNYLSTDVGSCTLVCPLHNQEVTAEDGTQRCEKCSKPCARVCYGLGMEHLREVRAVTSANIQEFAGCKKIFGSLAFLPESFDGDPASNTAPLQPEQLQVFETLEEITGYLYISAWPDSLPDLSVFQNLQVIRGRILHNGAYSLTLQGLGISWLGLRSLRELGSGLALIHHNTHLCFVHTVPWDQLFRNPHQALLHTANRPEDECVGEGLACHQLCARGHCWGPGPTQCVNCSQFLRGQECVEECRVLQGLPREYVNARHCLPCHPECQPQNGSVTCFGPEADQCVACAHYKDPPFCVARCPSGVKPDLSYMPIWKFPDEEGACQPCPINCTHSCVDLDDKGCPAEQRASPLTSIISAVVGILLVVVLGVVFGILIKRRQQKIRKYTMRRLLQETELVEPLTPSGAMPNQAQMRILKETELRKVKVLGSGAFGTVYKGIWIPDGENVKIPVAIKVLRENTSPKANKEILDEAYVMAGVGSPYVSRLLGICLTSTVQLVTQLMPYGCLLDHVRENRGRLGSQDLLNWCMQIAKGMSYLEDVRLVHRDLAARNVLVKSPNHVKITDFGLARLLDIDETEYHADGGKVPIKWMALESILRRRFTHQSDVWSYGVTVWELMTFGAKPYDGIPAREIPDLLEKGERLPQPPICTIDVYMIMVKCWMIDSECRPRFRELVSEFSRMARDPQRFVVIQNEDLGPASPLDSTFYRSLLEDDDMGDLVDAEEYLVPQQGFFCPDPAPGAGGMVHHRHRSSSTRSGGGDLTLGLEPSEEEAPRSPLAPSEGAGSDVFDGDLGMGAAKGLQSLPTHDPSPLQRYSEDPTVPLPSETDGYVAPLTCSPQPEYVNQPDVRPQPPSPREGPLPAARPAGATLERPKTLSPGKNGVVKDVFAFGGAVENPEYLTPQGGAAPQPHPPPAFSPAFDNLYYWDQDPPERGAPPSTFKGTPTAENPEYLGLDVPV

What is called viability is a read-out of living cells in per cent, often relative to untreated cells. As a reminder, the inhibition is the relative decrease from the control value, in per cent. Take `c1ccc(Cn2nnc3c(N4CCCCCC4)ncnc32)cc1`: the viability in [1] is 94%; in [3], 94% (inactive); in test [4], 57.5% (inactive); in test [5] it was 69.9% (inactive); in [6] (setting [16]) it was 83.8%; in test [6] (setting [17]), 69.9%. The viability in test [12] was 40% (inactive); in test [13] it was 33.6% (inactive). Also, the Her2 level in test [2] was 88% (inactive). Further, the differential viability (reversal) in test [6] (H69AR cells + 2 uM doxorubicin) is -13.9% (inactive). The inhibition in test [7] is -5.87% (inactive); in test [8] it was 2.83% (inactive); in [14] it was 0.74% (inactive). For the same compound, the growth inhibition is -13% (inactive) in test [9] and -8.65% (inactive) in [10]. Besides, the viability increase in [11] was -0.65% (inactive). In test [15], the RAM network inhibition was 5.41% (inactive).

In the case of `O=C(Nn1cnnc1)C1Cc2ccccc2CN1S(=O)(=O)c1ccc(F)cc1` (stereo not drawn), the viability in test [1] was 112%; in test [3] it was 112% (inactive); in [4] it was 90.4% (inactive); in test [5], 97.2% (inactive); in test [6] (setting [16]), 98.8%; in [6] (setting [17]) it was 97.2%. Besides, the viability in [12] is 101% (inactive); in test [13], 102% (inactive). Also, the Her2 level in test [2] was 97% (inactive). In test [6] (H69AR cells + 2 uM doxorubicin), the differential viability (reversal) is -1.64% (inactive). In addition, the inhibition was -5.95% (inactive) in [7], 4.75% (inactive) in [8] and 0.38% (inactive) in [14]. The growth inhibition in test [9] is -1.04% (inactive); in [10], 5.43% (inactive). The viability increase in [11] is 0.15% (inactive). Also, the RAM network inhibition in test [15] is 4.84% (inactive).

In the case of `COC(=O)C1=C(C)NC(C)=C(C(=O)OC)C1C1CC=CCC1` (stereo not drawn), the viability in test [1] was 85%; in test [3] it was 85% (inactive); in test [4], 75.4% (inactive); in [5], 100% (inactive); in test [6] (setting [16]), 77.1%; in test [6] (setting [17]) it was 100%. Also, the viability in test [12] was 90.4% (inactive); in test [13] it was 87.1% (inactive). Besides, the Her2 level in test [2] was 90.5% (inactive). In addition, the differential viability (reversal) in test [6] (H69AR cells + 2 uM doxorubicin) is 23.3% (inactive). For the same compound, the inhibition in test [7] is -0.91% (inactive); in test [8], 6.89% (inactive); in test [14] it was 2.73% (inactive). Also, the results for the growth inhibition in test [9] and in test [10] were -3.42% (inactive) and -21.7% (inactive), respectively. Further, in test [11], the viability increase was -4.18% (inactive). For the same compound, the RAM network inhibition in test [15] is 8.09% (inactive).

For the compound `CCCc1cc(C(=O)Nc2sc(C)c(C)c2C(=O)OCC)no1`, the viability in test [1] was 86%; in test [3] it was 86% (inactive); in [4], 85.8% (inactive); in [5], 92.6% (inactive); in [6] (setting [16]), 92%; in test [6] (setting [17]) it was 92.6%. For the same compound, the viability in [12] is 102% (inactive); in test [13], 97.9% (inactive). For the same compound, in test [2], the Her2 level is 79% (inactive). The differential viability (reversal) in test [6] (H69AR cells + 2 uM doxorubicin) is 0.625% (inactive). The inhibition in [7] is -1.79% (inactive); in test [8] it was 1.17% (inactive); in [14], 3.55% (inactive). The growth inhibition was -10.7% (inactive) in [9] and 2.83% (inactive) in [10]. Besides, the viability increase in [11] is 2.07% (inactive). For the same compound, the RAM network inhibition in test [15] was 7.13% (inactive).

With `CC1=C(C(=O)Nc2ccc(F)cc2)C(c2cccc(C)c2)n2nc(CCCO)nc2N1` (stereo not drawn), the viability in [1] is 87.5%; in test [3] it was 87.5% (inactive); in test [4] it was 79% (inactive); in test [5], 94% (inactive); in [6] (setting [16]), 92.5%; in test [6] (setting [17]), 94%. Besides, the values for the viability in test [12] and in test [13] were 98.2% (inactive) and 100% (inactive), respectively. Moreover, the Her2 level in test [2] was 91.5% (inactive). The differential viability (reversal) in test [6] (H69AR cells + 2 uM doxorubicin) is 1.5% (inactive). In addition, the inhibition is -3.73% (inactive) in test [7], -2.83% (inactive) in [8] and -0.19% (inactive) in [14]. The growth inhibition was -1.56% (inactive) in test [9] and -3% (inactive) in test [10]. The viability increase in [11] was -0.66% (inactive). Besides, the RAM network inhibition in test [15] was 1.3% (inactive).

With `CCOC(=O)c1ccc2ncc(C(=O)OCC)c(NCCN(C)C)c2c1`, the viability was 84% in test [1]; 84% (inactive) in [3]; 102% (inactive) in test [4]; 91.8% (inactive) in test [5]; 81.2% in test [6] (setting [16]); 91.8% in [6] (setting [17]). The figures for the viability in test [12] and in [13] were 95.8% (inactive) and 94.8% (inactive), respectively. For the same compound, in [2], the Her2 level was 99.5% (inactive). The differential viability (reversal) in [6] (H69AR cells + 2 uM doxorubicin) is 10.6% (inactive). The inhibition in test [7] is -0.8% (inactive); in test [8], 1.83% (inactive); in test [14], 2.64% (inactive). Further, the growth inhibition in [9] is -4.69% (inactive); in test [10], 2.56% (inactive). For the same compound, the viability increase in test [11] was -1.02% (inactive). Besides, in test [15], the RAM network inhibition was 2.56% (inactive).

In the case of `c1ccc(CN2CCN(CCCNc3ccc4nnc(-c5ccccc5)n4n3)CC2)cc1`, the viability in test [1] was 83%; in [3], 83% (inactive); in test [4] it was 50.2% (inactive); in test [5], 86.3% (inactive); in test [6] (setting [16]), 30.8%; in test [6] (setting [17]) it was 86.3%. Further, the viability in [12] is 50% (inactive); in test [13], 55.5% (inactive). Moreover, the Her2 level in test [2] was 78.5% (inactive). Moreover, in test [6] (H69AR cells + 2 uM doxorubicin), the differential viability (reversal) is 55.5% (active). The inhibition was 0.13% (inactive) in test [7], -2.17% (inactive) in test [8] and 2.78% (inactive) in [14]. Besides, the growth inhibition was -8.05% (inactive) in test [9] and 5.01% (inactive) in [10]. Besides, in test [11], the viability increase is -7.78% (inactive). In [15], the RAM network inhibition was 3.65% (inactive).

For the compound `Cn1c(/C=N/n2cnnc2)nc2ccccc21`, the viability in test [1] was 100%; in test [3], 100% (inactive); in test [4] it was 105% (inactive); in test [5] it was 83.4% (inactive); in test [6] (setting [16]) it was 97.8%; in [6] (setting [17]), 83.4%. Besides, the viability in [12] was 94% (inactive); in [13] it was 94.2% (inactive). Besides, in test [2], the Her2 level was 78% (inactive). The differential viability (reversal) in test [6] (H69AR cells + 2 uM doxorubicin) is -14.4% (inactive). In addition, the inhibition is -0.26% (inactive) in [7], -5% (inactive) in test [8] and 0.41% (inactive) in test [14]. The growth inhibition in test [9] was -4.11% (inactive); in test [10], -2.04% (inactive). Moreover, the viability increase in test [11] is -3.76% (inactive). In test [15], the RAM network inhibition was 5.84% (inactive).

Regarding `Cc1onc(-c2ccccc2Cl)c1C(=O)N1CCc2ccccc21`, the viability in test [1] is 87.5%; in [3], 87.5% (inactive); in [4] it was 80.9% (inactive); in test [5], 79% (inactive); in test [6] (setting [16]), 88.1%; in [6] (setting [17]), 79%. Moreover, the values for the viability in test [12] and in [13] were 82.8% (inactive) and 87.1% (inactive), respectively. The Her2 level in test [2] was 78.5% (inactive). Further, in [6] (H69AR cells + 2 uM doxorubicin), the differential viability (reversal) is -9.1% (inactive). Also, the inhibition was -1.82% (inactive) in test [7], -5.5% (inactive) in [8] and 2.23% (inactive) in test [14]. The values for the growth inhibition in [9] and in test [10] were -1.1% (inactive) and -8.1% (inactive), respectively. Also, in [11], the viability increase was -3.41% (inactive). Besides, the RAM network inhibition in test [15] was 7.99% (inactive).
